# Records with an inconclusive call do not appear. A call without a number means that no potency is given here. Active and inactive are the calls of the source. Unless noted, calls follow the shape of the dose curve; as a rule, active = well fitted curve in either direction with a large enough effect (not every such curve was filed as active); inconclusive = small, poorly fitted or top-dose-only effect, or another doubt; inactive = flat fitted curve, though single readings scatter.
# Columns and labels:
# [1] = Cell Viability - Jurkat (AID 426;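 active = dose-dependent loss of cell ATP signal giving a full or clear fitted curve, ranked by lower potency value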;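 also: potency is read from the fitted curve at half-maximal effect; cells exposed to compound for 40 hours at 37 °C before ATP read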); conditions: qHTS
# How it was run: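 Cytotoxicity taken as drop in cellular ATP (CellTiter-Glo luminescence, 20 min room temperature) after 40 hr, 37C treatment of 5000 Jurkat Clone E6-1 cells per well; concentration-response fitted with Hill equation for AC50.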
# [2] = target: Mitogen-activated protein kinase 10 (Mus musculus) (UniProt Q61831); experiment: JNK3 AlphaScreen Assay (AID 530); conditions: JNK3 lysate, c-Jun phosphorylation; series mostly up to 11.4 µM;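 also: kinase came from lysate of stimulated human HepG2 cells; signal reports phosphorylation of biotinylated GST-cJun 1-79 at Ser73 with 10 µM ATP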
# How it was run: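 qHTS titrations with 15 min compound pre-incubation before adding ATP (10 uM final). Read-out: AlphaScreen of Ser73-phosphorylated biotin-GST-cJun using HepG2 lysate JNK3 activated by IL-1β and TNFα.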
# [3] = Cell Viability - NIH 3T3 (AID 541; active = well fitted curve in the direction sought with a large enough effect; an effect the other way counts as inactive or inconclusive;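 also: cells exposed to compound for 40 hours; nearly all actives have a fitted effect of over 25% in size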); conditions: NIH 3T3 cell viability, qHTS; activity change, negative = cytotoxicity: at 92.2 µM (top of the series)
# How it was run: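 Intracellular ATP (CellTiter-Glo luminescence, 20 min at room temperature) measured after 40 hr compound exposure at 37 °C of 1000 NIH 3T3 mouse fibroblasts/well in complete medium; AC50 derived by Hill-equation modelling of qHTS concentration-response curves.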
# [4] = MultiTox-Fluor Cytotoxicity Assay - LYMP1-002 - Dead Cells (AID 960; active = well fitted curve in the direction sought with a large enough effect; an effect the other way counts as inactive or inconclusive; also: nearly all actives have a fitted effect of over 60% in size); conditions: LYMP1-002 lymphoblastoid cells, dead-cell protease fluorescence; series mostly up to 46.1 µM
# How it was run: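 Dead-cell fluorescence (Ex/Em 485/520) after 16 h compound exposure at 37 C of LYMP1-002 lymphoblastoid cells in complete medium; AC50 by Hill equation, with data scaled between DMSO and 15 uM tetraoctylammonium bromide.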
# [5] = target: Glucocorticoid receptor (Homo sapiens) (UniProt P04150); experiment: qHTS assay for small molecule agonists of glucocorticoid receptor signaling (AID 588532; active = well fitted curve in the direction sought with a large enough effect in the signal ratio, with a control signal flat; the % refers to the signal ratio); conditions: HeLa MMTV-bla, beta-lactamase ratio, agonist, 18 h; stronger effect = higher value; percent of dexamethasone control, DMSO zero
# Glucocorticoid receptor (Homo sapiens), sequence (P04150 whole entry, looked up): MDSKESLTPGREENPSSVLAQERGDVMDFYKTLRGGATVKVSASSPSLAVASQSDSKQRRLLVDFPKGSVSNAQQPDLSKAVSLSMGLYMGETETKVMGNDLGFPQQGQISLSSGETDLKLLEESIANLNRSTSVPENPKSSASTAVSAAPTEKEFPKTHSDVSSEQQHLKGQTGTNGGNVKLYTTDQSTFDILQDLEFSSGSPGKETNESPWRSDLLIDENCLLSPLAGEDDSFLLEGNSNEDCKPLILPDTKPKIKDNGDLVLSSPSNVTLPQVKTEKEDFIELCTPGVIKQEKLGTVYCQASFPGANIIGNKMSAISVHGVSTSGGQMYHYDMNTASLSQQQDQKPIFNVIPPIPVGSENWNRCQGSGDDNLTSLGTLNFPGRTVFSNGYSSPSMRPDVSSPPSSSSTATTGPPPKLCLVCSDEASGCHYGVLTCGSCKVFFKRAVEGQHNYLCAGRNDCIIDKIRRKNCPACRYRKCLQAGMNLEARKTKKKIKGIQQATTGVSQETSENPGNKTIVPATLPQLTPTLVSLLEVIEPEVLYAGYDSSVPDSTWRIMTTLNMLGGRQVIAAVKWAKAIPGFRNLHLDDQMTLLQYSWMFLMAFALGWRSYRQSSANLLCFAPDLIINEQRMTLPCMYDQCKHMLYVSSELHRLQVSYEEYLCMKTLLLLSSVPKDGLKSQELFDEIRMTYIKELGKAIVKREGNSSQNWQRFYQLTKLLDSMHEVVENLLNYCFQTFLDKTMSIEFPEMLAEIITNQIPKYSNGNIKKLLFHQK
# How it was run: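 Using MMTV-bla HeLa cells in medium with 1% stripped FBS and 25 mM HEPES, compounds were titrated and incubated overnight-length (18 h). Beta-lactamase cleavage of CCF4 was quantified by dual-emission fluorescence.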
# [6] = target: Vitamin D3 receptor (Homo sapiens) (UniProt P11473); experiment: qHTS assay for small molecule antagonists of vitamin D receptor signaling (AID 588541; calls by dose curve;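 also: receptor activated by calcitriol during compound treatment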); conditions: HEK293T VDR-UAS-bla, beta-lactamase ratio, antagonist mode; series mostly up to 76.7 µM
# Vitamin D3 receptor (Homo sapiens), sequence (P11473 whole entry, looked up): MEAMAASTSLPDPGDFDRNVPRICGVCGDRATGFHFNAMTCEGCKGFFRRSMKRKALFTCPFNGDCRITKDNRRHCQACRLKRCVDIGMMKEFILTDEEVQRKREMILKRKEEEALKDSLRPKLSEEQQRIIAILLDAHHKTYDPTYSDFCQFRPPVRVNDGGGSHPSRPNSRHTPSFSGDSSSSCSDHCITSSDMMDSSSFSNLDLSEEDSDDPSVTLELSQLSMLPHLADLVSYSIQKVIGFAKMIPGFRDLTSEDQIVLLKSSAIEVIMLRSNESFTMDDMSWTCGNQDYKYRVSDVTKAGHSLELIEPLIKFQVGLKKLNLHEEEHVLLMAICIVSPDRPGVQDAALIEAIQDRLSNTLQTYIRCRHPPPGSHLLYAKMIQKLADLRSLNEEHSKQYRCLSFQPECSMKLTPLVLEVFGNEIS
# How it was run: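 Antagonist-mode beta-lactamase reporter assay: HEK293T VDR-UAS-bla cells were exposed to titrated compound alongside 1-alpha,25-dihydroxyvitamin D3 at 3 nM final for 16 h. Values were normalized to the 50 nM agonist control and DMSO basal, with IC50 and efficacy from Hill equation fits.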
# [7] = target: Vitamin D3 receptor (Homo sapiens) (UniProt P11473); experiment: qHTS assay for small molecule agonists of vitamin D receptor signaling (AID 588543; calls by dose curve); conditions: HEK293T VDR-UAS-bla, beta-lactamase ratio, 16 h; series mostly up to 76.8 µM
# How it was run: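 Measured: β-lactamase reporter activity (CCF4, 405 nm excitation, 460/530 nm emission) in HEK293T VDR-UAS-bla cells after 16 h compound exposure at 37 °C. Normalization against 50 nM 1α,25-dihydroxyvitamin D3 and DMSO; Hill-fit EC50.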
# [8] = target: Voltage-gated inwardly rectifying potassium channel KCNH2 (Homo sapiens) (UniProt Q12809); experiment: qHTS Assay for Small Molecule Inhibitors of the Human hERG Channel Activity (AID 588834; active = well fitted curve in the direction sought with a large enough effect; an effect the other way counts as inactive or inconclusive;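 also: top concentration of the series differs between compounds; lower thallium flux fluorescence means stronger hERG block; nearly all actives have a fitted effect of over 50% in size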); conditions: U2OS BacMam hERG, FluxOR thallium flux fluorescence; series mostly up to 92.2 µM
# Voltage-gated inwardly rectifying potassium channel KCNH2 (Homo sapiens), sequence (Q12809 whole entry, looked up): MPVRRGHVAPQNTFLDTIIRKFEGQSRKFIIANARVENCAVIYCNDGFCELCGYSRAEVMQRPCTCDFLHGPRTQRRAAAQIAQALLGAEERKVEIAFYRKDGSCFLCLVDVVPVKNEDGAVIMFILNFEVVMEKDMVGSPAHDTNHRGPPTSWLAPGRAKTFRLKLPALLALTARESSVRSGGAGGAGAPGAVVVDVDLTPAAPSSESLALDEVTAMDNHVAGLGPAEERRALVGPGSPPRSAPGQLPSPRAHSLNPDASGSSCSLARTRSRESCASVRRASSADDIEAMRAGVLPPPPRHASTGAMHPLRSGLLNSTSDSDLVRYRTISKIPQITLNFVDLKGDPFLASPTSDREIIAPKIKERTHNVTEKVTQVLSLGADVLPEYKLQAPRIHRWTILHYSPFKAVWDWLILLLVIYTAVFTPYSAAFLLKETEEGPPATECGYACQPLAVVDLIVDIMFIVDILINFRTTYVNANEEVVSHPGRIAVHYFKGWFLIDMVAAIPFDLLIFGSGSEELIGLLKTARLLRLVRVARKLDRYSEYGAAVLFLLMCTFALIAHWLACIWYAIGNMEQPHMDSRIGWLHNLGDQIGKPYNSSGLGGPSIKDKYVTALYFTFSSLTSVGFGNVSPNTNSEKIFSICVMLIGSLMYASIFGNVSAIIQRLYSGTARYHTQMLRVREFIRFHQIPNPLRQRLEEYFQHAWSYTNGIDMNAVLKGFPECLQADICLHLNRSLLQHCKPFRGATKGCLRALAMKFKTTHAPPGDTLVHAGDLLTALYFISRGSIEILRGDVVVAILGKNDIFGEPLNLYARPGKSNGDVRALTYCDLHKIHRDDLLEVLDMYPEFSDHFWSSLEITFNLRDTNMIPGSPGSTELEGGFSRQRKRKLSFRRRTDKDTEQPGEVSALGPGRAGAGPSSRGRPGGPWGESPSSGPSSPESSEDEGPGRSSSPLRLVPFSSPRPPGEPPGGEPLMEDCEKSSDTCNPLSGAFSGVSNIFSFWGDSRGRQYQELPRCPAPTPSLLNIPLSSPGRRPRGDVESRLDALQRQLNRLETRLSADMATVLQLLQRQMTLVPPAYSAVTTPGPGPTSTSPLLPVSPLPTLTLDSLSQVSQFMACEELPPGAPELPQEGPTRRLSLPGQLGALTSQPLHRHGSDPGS
# How it was run: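 Homogeneous FluxOR thallium flux assay using hERG-expressing U2OS cells (BacMam). Compound treatment about 10 minutes preceded stimulation; reduced fluorescence taken as channel block.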
# [9] = target: Nuclear receptor ROR-gamma (Homo sapiens) (UniProt P51449); experiment: qHTS assay for small molecule antagonists of the retinoid-related orphan receptor gamma (ROR-gamma) signaling pathway (AID 651802; active = well fitted curve in the direction sought with a large enough effect; an effect the other way counts as inactive or inconclusive; also: nearly all actives have a fitted effect of over 60% in size; also: potency is read from the fitted curve at half-maximal effect); conditions: ROR-gamma antagonist cell reporter assay; series mostly up to 92.2 µM
# Nuclear receptor ROR-gamma (Homo sapiens), sequence (P51449 whole entry, looked up): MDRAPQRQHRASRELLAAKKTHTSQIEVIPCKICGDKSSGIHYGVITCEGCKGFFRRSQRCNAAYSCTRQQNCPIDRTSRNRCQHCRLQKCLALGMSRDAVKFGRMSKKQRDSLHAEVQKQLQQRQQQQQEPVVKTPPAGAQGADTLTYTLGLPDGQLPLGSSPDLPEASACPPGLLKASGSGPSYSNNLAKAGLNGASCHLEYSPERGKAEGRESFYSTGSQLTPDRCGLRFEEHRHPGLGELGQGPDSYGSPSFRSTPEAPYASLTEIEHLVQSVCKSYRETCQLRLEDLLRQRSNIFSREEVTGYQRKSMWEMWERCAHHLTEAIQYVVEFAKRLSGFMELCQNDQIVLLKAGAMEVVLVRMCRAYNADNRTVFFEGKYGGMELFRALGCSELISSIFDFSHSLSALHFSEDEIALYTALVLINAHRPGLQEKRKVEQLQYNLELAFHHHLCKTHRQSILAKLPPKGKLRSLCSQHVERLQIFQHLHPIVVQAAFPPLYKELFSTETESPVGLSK
# How it was run: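 Luminescence (One-Glo, 30 min RT) measured 16 h after compound addition and doxycycline induction at 37C. Reporter: RORE-luciferase under TET-inducible ROR-gamma in CHO cells.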
# [10] = qHTS assay for small molecule agonists of the antioxidant response element (ARE) signaling pathway measured by Nrf2-dependant transcriptional activity (AID 720636; active = well fitted curve in the direction sought with a large enough effect in the repeat runs; an effect the other way counts as inactive or inconclusive;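 also: HepG2 cells with an ARE-driven luciferase reporter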); conditions: ARE-luc HepG2, Nrf2 luciferase reporter, 16 h; series mostly up to 92.4 µM
# How it was run: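 Attachment 6 hr at 37 C, then compound versus DMSO vehicle for 16 hr in ARE-luc HepG2 cells (1% dialyzed FBS); luminescence recorded 30 min after ONE-Glo addition at room temperature.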
# [11] = qHTS assay for cell viability of the p53RE-bla HCT-116 cell line (AID 743292; active = well fitted curve in the direction sought with a large enough effect; an effect the other way counts as inactive or inconclusive; also: nearly all actives have a fitted effect of over 55% in size); conditions: p53RE-bla HCT-116 viability, ATP luminescence, 16 h; series mostly up to 95 µM
# How it was run: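 Compound-exposed HCT-116 (p53RE-bla) cells, 4,000 per well, were kept 16 h at 37 C following a 5 h preincubation. Cell number was estimated from total ATP by CellTiter-Glo luminescence read after 30 min at room temperature.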
# [12] = qHTS assay for small molecule activators of the human pregnane X receptor (PXR) signaling pathway (AID 720659; call rule not given here); conditions: DPX-2 HepG2 CYP3A4-luciferase, 24 h; series mostly up to 92.3 µM
# [13] = target: Cytochrome P450 3A4 (Homo sapiens) (UniProt P08684); experiment: qHTS Assay for Inhibitors and Substrates of Cytochrome P450 3A4 (AID 884; active = well fitted curve in the direction sought with a large enough effect; an effect the other way counts as inactive or inconclusive; also: nearly all actives have a fitted effect of over 50% in size; also: potency is read from the fitted curve at half-maximal effect); conditions: recombinant CYP3A4, Luciferin-PPXE luminescence; series mostly up to 57.1 µM
# Cytochrome P450 3A4 (Homo sapiens), sequence (P08684 whole entry, looked up): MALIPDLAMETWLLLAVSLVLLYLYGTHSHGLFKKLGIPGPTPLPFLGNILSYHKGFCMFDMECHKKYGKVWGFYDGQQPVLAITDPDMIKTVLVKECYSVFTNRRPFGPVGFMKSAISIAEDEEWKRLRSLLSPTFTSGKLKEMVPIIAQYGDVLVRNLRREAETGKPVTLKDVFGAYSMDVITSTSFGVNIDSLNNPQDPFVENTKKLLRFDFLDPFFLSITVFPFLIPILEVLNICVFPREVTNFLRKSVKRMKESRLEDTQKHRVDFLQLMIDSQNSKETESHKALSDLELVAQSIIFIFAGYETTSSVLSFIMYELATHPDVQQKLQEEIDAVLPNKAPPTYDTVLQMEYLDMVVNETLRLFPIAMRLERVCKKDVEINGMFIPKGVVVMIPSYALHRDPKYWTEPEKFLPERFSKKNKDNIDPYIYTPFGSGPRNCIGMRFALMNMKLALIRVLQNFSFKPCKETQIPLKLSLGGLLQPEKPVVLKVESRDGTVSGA
# How it was run: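 Luminescent readout of luciferin produced by CYP3A4 (20 nM) dealkylation of Luciferin-PPXE, 25 uM (its KM). NADPH-driven reaction ran 60 min at RT after 10 min compound preincubation; data scaled to 57 uM ketoconazole as 100% inhibition.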
# [14] = Cell Viability - LYMP2-019 (AID 973; active = well fitted curve in the direction sought with a large enough effect; an effect the other way counts as inactive or inconclusive; also: nearly all actives have a fitted effect of over 55% in size); conditions: LYMP2-019 lymphoblastoid cell line viability; series mostly up to 92.2 µM
# How it was run: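 AC50 values come from Hill-equation fits of luminescent intracellular ATP (CellTiter-Glo, 30 min, room temperature) following 24 h compound exposure at 37 C. Cells: LYMP2-019 lymphoblastoid line, 2500 per well, in complete culture medium.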
# [15] = qHTS assay for small molecule agonists of retinoid X receptor alpha signaling (AID 588544); conditions: HEK293T RXRa-UAS-bla, beta-lactamase reporter, 18 h; 530 nm emission
# [16] = qHTS assay for small molecule activators of the nuclear factor-kappa B (NF-kB) signaling pathway (AID 651749; active = well fitted activation curve with a large enough effect in the signal ratio; the % refers to the signal ratio); conditions: NF-kB-bla ME-180 cells, beta-lactamase FRET ratio, 16 h; stronger effect = higher value
# How it was run: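 Activation measured after 16 hr compound treatment at 37C, 5% CO2, of 2,000 ME-180 cells/well stably expressing an NF-kB response element–driven beta-lactamase reporter, via FRET-disruption fluorescence.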
# [17] = target: Tumor necrosis factor (Homo sapiens) (UniProt P01375); experiment: qHTS assay to identify small molecules that stimulate Tumor Necrosis Factor-alpha (TNF-alpha) secretion (AID 651757; active = well fitted curve in the direction sought with a large enough effect in the signal ratio; the % refers to the signal ratio); conditions: Human cells, HTRF 665/615 ratio; series mostly up to 92.2 µM
# Tumor necrosis factor (Homo sapiens), sequence (P01375 whole entry, looked up): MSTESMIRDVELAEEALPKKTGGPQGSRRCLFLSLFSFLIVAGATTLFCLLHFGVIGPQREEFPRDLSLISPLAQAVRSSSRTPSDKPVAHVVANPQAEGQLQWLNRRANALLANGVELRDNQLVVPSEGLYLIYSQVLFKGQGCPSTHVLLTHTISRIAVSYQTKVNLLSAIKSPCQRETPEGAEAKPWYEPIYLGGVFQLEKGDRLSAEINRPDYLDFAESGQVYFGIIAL
# How it was run: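 Secreted TNF-alpha quantified by TR-FRET sandwich of two labeled anti-TNF-alpha antibodies, incubated 3 hr at room temperature. Preceded by 17 hr, 37 C compound treatment of THP-1 cells at 3000 cells/well.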
# [18] = Cell Viability - LYMP2-009 (AID 968; active = well fitted curve in the direction sought with a large enough effect; an effect the other way counts as inactive or inconclusive; also: nearly all actives have a fitted effect of over 55% in size); conditions: LYMP2-009 lymphoblastoid cell viability; series mostly up to 92.2 µM
# [19] = target: Thyroid hormone receptor beta (Homo sapiens) (UniProt P10828); experiment: qHTS assay for small molecule agonists of thyroid hormone receptor beta signaling (AID 588545; calls by dose curve); conditions: TR-UAS-bla GripTite HEK 293, beta-lactamase ratio, agonist mode, 18 h; series mostly up to 76.7 µM
# Thyroid hormone receptor beta (Homo sapiens), sequence (P10828 whole entry, looked up): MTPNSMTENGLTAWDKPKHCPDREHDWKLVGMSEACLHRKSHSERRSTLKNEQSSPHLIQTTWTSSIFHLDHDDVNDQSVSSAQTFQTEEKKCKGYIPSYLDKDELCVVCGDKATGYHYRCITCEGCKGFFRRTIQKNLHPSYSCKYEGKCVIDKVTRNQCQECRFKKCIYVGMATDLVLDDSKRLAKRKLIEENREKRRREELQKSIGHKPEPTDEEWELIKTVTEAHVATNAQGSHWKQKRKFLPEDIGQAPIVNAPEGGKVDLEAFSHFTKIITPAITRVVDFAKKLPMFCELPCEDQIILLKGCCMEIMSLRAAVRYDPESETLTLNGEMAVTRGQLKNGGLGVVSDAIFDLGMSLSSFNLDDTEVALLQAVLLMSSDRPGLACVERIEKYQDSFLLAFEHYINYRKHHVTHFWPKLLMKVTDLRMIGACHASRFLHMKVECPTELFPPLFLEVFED
# How it was run: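 Cells (2500/well) were seeded, incubated 4 hrs at 37 C, dosed with a compound series, incubated 18 hrs, loaded with CCF4 dye for 2 hrs at RT, then read for fluorescence. Data were scaled between DMSO (0%) and 10 nM T3 (100%).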
# [20] = qHTS assay for small molecule agonists of the antioxidant response element (ARE) signaling pathway (AID 651741; active = well fitted activation curve with a large enough effect in the signal ratio; the % refers to the signal ratio; also: potency is read from the fitted curve at half-maximal effect); conditions: HepG2 ARE-bla reporter, beta-lactamase FRET ratio, 16 h; series mostly up to 96 µM
# How it was run: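 Beta-lactamase reporter under ARE control in HepG2 cells, 2,000 per well, was induced by 16 h compound treatment at 37 C. Read-out was fluorescence from LiveBLAzer B/G FRET substrate after 2 h at room temperature.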
smiles,measurement,setting,value
Nc1ccc(-c2ccc(N)c(O)c2)cc1O,Potency,[1],32.3 µM (active)
same,Potency,[2],inactive
same,"activity change, negative = cytotoxicity",[3],-88.2% (active)
same,Potency,[4],inactive
same,activation,[5],0.0418% (inactive)
same,Potency,[6],inactive
same,Potency,[7],inactive
same,Potency,[8],inactive
same,Potency,[9],inactive
same,Potency,[10],inactive
same,Potency,[11],inactive
same,outcome,[12],inactive
O=CC(=O)c1ccccc1,Potency,[2],inactive
same,Potency,[13],inactive
same,Potency,[4],inactive
same,Potency,[14],inactive
same,activation,[5],-5.46% (inactive)
same,Potency,[6],inactive
same,Potency,[7],inactive
same,max response,[15],-0.232%
same,Potency,[8],inactive
same,activation,[16],-1.11% (inactive)
same,Potency,[17],inactive
same,Potency,[10],inactive
same,outcome,[12],inactive
Nc1ccc(N=Nc2ccccc2)c(N)c1,Potency,[1],> 92 µM (inactive)
same,Potency,[13],12.6 µM (active)
same,Potency,[4],inactive
same,Potency,[18],inactive
same,Potency,[14],inactive
same,activation,[5],-4.54% (inactive)
same,max response,[15],0.404%
same,Potency,[19],inactive
same,Potency,[20],42.2 µM (active)
same,activation,[16],-1.7% (inactive)
same,Potency,[9],inactive
C[C@@H]1CC2(OC(O)[C@]3(C)O[C@H]23)O[C@H]2C[C@@]3(C)[C@@H]4CC[C@H]5C(C)(C)C(O[C@@H]6OC[C@@H](O)[C@H](O)[C@H]6O)CC[C@@]56C[C@@]46CC[C@]3(C)[C@@H]12 (some centres undefined),Potency,[1],41.2 µM (inactive)
same,Potency,[2],inactive
same,Potency,[13],inactive
same,Potency,[18],inactive
same,activation,[5],1.76% (inactive)
same,Potency,[8],inactive
same,activation,[16],-2.65% (inactive)
same,Potency,[17],inactive
same,Potency,[9],33.5 µM (active)
same,Potency,[10],inactive
same,outcome,[12],inactive
CC[C@@H](CO)Nc1nc(NCc2ccccc2)c2ncn(C(C)C)c2n1,Potency,[2],inactive
C[C@@H](N)[C@@H](C)Cc1ccccc1,Potency,[2],inactive
CO[C@@H](NC(N)=O)C(=O)O,Potency,[2],inactive
O=C(O)c1cc(N=Nc2ccc([N+](=O)[O-])cc2)ccc1O,Potency,[1],> 92 µM (inactive)
same,"activity change, negative = cytotoxicity",[3],-24.1% (inactive)
same,Potency,[13],inactive
same,Potency,[18],inactive
same,activation,[5],-18.2% (inactive)
same,Potency,[8],inactive
same,activation,[16],-2.01% (inactive)
same,Potency,[17],inactive
same,Potency,[9],inactive
NS(=O)(=O)c1cc2c(cc1Cl)N[C@H](Cc1ccccc1)NS2(=O)=O,Potency,[2],inactive
CC(C)(C)NC[C@@H](O)c1ccc(O)c(CO)n1,Potency,[2],inactive
COc1cccc(Cn2c(=O)c(C)nc3cnc(Oc4cccc(Cl)c4)nc32)c1,Potency,[2],inactive
O=[N+]([O-])c1ccccc1N=Nc1c(O)[nH]c2ccc(S(=O)(=O)O)cc12,Potency,[2],inactive
O=C(O)c1ccc(NS(=O)(=O)Cc2ccccc2)cc1,Potency,[2],inactive
O=C(O)c1ccc(C(=O)c2ccccc2C(=O)O)cc1C(=O)O,Potency,[2],inactive
CC(C)c1ccc(/C=C2\C=C(c3ccc4ccccc4c3)OC2=O)cc1,Potency,[2],inactive
COc1ccc(CNc2ncnc3ccc(-c4ccccc4C#N)cc23)c(OC)c1,Potency,[2],inactive
CN(C)[C@H]1C(=O)C(C(=O)NCN2CCCC2)=C(O)[C@]2(O)C(=O)C3=C(O)c4c(O)cccc4[C@](C)(O)[C@H]3C[C@H]12,Potency,[2],inactive
Cc1nc2cnc(OCc3ccccc3)nc2n(Cc2ccc(F)cc2)c1=O,Potency,[2],inactive
CN(N=O)c1ccc(/C=C\c2ccnc3ccccc23)cc1,Potency,[2],inactive
CN(C)CCCn1c2ccccc2c2cnccc21,Potency,[2],inactive
Cc1cn([C@H]2C[C@H](N=[N+]=[N-])[C@H](CO)O2)c(=O)[nH]c1=O,Potency,[2],inactive
OCCCN=C1CCCCC1,Potency,[2],inactive
NC(Cc1ccccc1)=NCC(=O)O,Potency,[2],inactive
O=C(O)c1ccc(Nc2ccnc3cc(Cl)ccc23)cc1O,Potency,[2],inactive
CS[C@@H](CC(=O)O)C(=O)O,Potency,[2],inactive
O=C(O)[C@@H](S)[C@H](S)C(=O)O,Potency,[2],inactive
O=[N+]([O-])c1ccc2ncccc2c1CCc1c([N+](=O)[O-])ccc2ncccc12,Potency,[2],inactive
C[C@]12CC[C@H]3c4ccc(O)cc4CC[C@@H]3[C@H]1CC[C@@H]2OC(=O)CCC1CCCC1,Potency,[2],inactive
